Assay results published in PubChem BioAssay (NCI).
“And” between values parts separate entries of the source, which are not always exact repeats. Equal entries are not always repeated. This is part of a sample that, as a whole, favours compounds with a hit. Of some 83,000 tested, about 20% had one in any assay.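 Single-concentration screen, 48 h exposure, 96-well plates. Endpoint: percent growth. Below 10 = active.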 The source made the active and inactive calls.

Legend:
Assay in all cases: NCI-60 one-dose screen, 48 h (100 = growth as untreated, 0 = no growth, -100 = all killed)
NCI-H23 lung = details: 10 µM unless noted
NCI-H226 lung = details: 10 µM unless noted
NCI-H322M lung = details: 10 µM unless noted
HOP-62 NSCLC = details: 10 µM unless noted
NCI-H460 lung = details: 10 µM unless noted
NCI-H522 lung = details: 10 µM unless noted
A549/ATCC NSCLC = details: 10 µM unless noted
786-0 renal = details: 10 µM unless noted
DU-145 prostate = details: 10 µM unless noted
HOP-92 NSCLC = system: HOP-92 NSCLC

Structure (SMILES)	growth (NCI-H23 lung)	growth (NCI-H226 lung)	growth (NCI-H322M lung)	growth (HOP-62 NSCLC)	growth (NCI-H460 lung)	growth (NCI-H522 lung)	growth (A549/ATCC NSCLC)	growth (786-0 renal)	growth (DU-145 prostate)	growth (HOP-92 NSCLC; 10 µM)	growth (HOP-92 NSCLC; 2.5 µM)
CO[C@H](/C(C)=C/C=C/C(C)=C/c1coc(C)n1)[C@H](C)[C@H]1C[C@@H](O)[C@@]2(C)O[C@H]2/C=C/[C@@H](C)[C@@H]2C[C@@H](CC(=O)O2)C[C@H]2O[C@@H]2C(=O)O1	24.4% (inactive)	34.8% (inactive)	42.9% (inactive)	11.1% (inactive)	8.2% (active)	-33.1% (active)	42.9% (inactive)	15.6% (inactive)	-18.9% (active)		
CCC(=O)OC1CCn2c1nc1c2C(=O)C(C)=C(N2CC2)C1=O (stereo unspecified)	-28.5% (active)	-23% (active)	-5.88% (active)	-29.4% (active)	-23.6% (active)	-43% (active)	2.51% (active)	-16.5% (active)		80.9% (inactive)	
CC[C@@]1(O)C[C@H](OC2CC(N(C)C)C(OC3CC(O)C(OC4CCC(=O)C(C)O4)C(C)O3)C(C)O2)c2c(cc3c(c2O)C(=O)c2c(O)ccc(O)c2C3=O)[C@H]1C(=O)OC (stereo partly specified)	-8.87% (active)	-55.7% (active)	-17.8% (active)	5.22% (active)	-14.4% (active)	-48.1% (active)	-10.6% (active)	17.3% (inactive)	1.38% (active)		
CN1CCN(c2ccc([N+](=O)[O-])c3no[n+]([O-])c23)CC1	-24.1% (active)	-71.9% (active)	-24.2% (active)	-98.3% (active)	-61.4% (active)	-92.1% (active)	-48.7% (active)	-78.6% (active)	-27.4% (active)	-23.1% (active)	
CC(=O)O[C@H]1C[C@@H]2OC3C=C(C)CCC3(C)[C@@]1(C)[C@@]21CO1 (stereo partly specified)	-32.5% (active) and -10.8% (active)	-24.8% (active)	-19.5% (active)	17% (inactive) and -10.8% (active)	0.408% (active) and -3.28% (active)	-46.4% (active) and -45.1% (active)	-9.42% (active) and -20.5% (active)	-15.6% (active) and -10.8% (active)	-10.8% (active) and -37.3% (active)	-21.3% (active) and -15.3% (active)	
NCCc1ccc(OCc2ccccc2)c(OCc2ccccc2)c1	87.6% (inactive)	103% (inactive)	85.4% (inactive)	87.3% (inactive)	60.6% (inactive)			84.2% (inactive)	97.3% (inactive)	-2.74% (active)	
Oc1cccc2cccnc12	102% (inactive) and 109% (inactive) and 104% (inactive)	94.5% (inactive) and 98.1% (inactive) and 98.6% (inactive)	104% (inactive) and 111% (inactive) and 95.5% (inactive)	94.7% (inactive) and 98.3% (inactive) and 104% (inactive)	83.7% (inactive) and 104% (inactive) and 102% (inactive)	10.8% (inactive) and 103% (inactive)	100% (inactive) and 105% (inactive) and 111% (inactive)	106% (inactive) and 105% (inactive)	82% (inactive) and 108% (inactive) and 111% (inactive)	89.1% (inactive)	
CCC1(O)CC(OC2CC(N(C)C)C(OC3CC4OC5CC(=O)C(C)OC5OC4C(C)O3)C(C)O2)c2c(cc3c(c2O)C(=O)c2c(O)ccc(O)c2C3=O)C1C(=O)OC (stereo unspecified)	-52.5% (active)	-8.6% (active)	-32.4% (active)	-26% (active)	-26.3% (active)	-75.4% (active)	1.52% (active)	-35.6% (active)	-12.7% (active)		
CC[n+]1c(-c2ccccc2)c2cc(N)ccc2c2ccc(N)cc21	-9.43% (active)	25.2% (inactive)	25.9% (inactive)	1.84% (active)	3.56% (active)	-28.2% (active)	30.2% (inactive)	15.6% (inactive)	9.09% (active)		
Cc1c(N)nc([C@H](CC(N)=O)NC[C@H](N)C(N)=O)nc1C(=O)N[C@H](C(=O)N[C@H](C)[C@@H](O)[C@H](C)C(=O)N[C@H](C(=O)NCCc1nc(-c2nc(C(=O)NCCC[S+](C)C)cs2)cs1)[C@@H](C)O)C(OC1OC(CO)C(O)C(O)C1OC1OC(CO)C(O)C(OC(N)=O)C1O)c1cnc[nH]1 (stereo partly specified)	37.9% [2.5 µM] (inactive)	37.2% [2.5 µM] (inactive)	97.1% [2.5 µM] (inactive)	43.9% [2.5 µM] (inactive)	23.1% [2.5 µM] (inactive)	57.3% [2.5 µM] (inactive)	52.9% [2.5 µM] (inactive)	27.9% [2.5 µM] (inactive)	58.7% [2.5 µM] (inactive)		-4.74% (active)
COC1CC(CC2CCC(C)C(C(C)C(=O)O)O2)OC2(OC(C)(C3CCC(C)(C4OC(C5OC(O)(CO)C(C)CC5C)CC4C)O3)CC2C)C1C (stereo unspecified)	9.19% (active)	22% (inactive)	9.36% (active)	10.1% (inactive)	4.73% (active)	-55.7% (active)	7.35% (active)	6.74% (active)	17.5% (inactive)		
CC[C@@]1(O)C[C@H](OC2CC(N(C)C)C(O)C(C)O2)c2c(O)c3c(c(O)c2[C@H]1OC1CC(N(C)C)C(O)C(C)O1)C(=O)c1cccc(O)c1C3=O (stereo partly specified)	-37.2% (active)	-16.2% (active)	-31.5% (active)	-20.2% (active)	-4.36% (active)	-65% (active)	1.57% (active)	-2.72% (active)	-4.8% (active)		
CCOC(=O)C(NC(=O)C(Cc1ccc(N(CCCl)CCCl)cc1)NC(C)=O)C(C)C (stereo unspecified)	81% (inactive)	90.8% (inactive)	95.4% (inactive)	83.5% (inactive)	49.9% (inactive)	64.1% (inactive)	56% (inactive)	88.6% (inactive)	99.7% (inactive)	98.7% (inactive)	
O=C1c2ccccc2C(=O)C(Cl)C1Cl (stereo unspecified)	83.8% (inactive)	-74.2% (active)	96.1% (inactive)	87.9% (inactive)	101% (inactive)	-65% (active)	104% (inactive)	16.8% (inactive)	97.8% (inactive)	-62.4% (active)	
Cc1cc(N=Nc2ccccc2C)ccc1N	79.6% (inactive)	71.1% (inactive)	89.2% (inactive)	69.3% (inactive)	80.7% (inactive)	57.6% (inactive)	47.6% (inactive)	-13.5% (active)	68.1% (inactive)	48.8% (inactive)	
